# Inconclusive results are not listed. Entries that show only a call come without a potency. Active and inactive are the calls of the source. Calls come from the whole dose curve.
# Molecular target: Muscarinic acetylcholine receptor M1 (Homo sapiens) (UniProt P11229)
# Experiment: Cholinergic receptor muscarinic 1 (CHRM1) small molecule antagonists, cell-based qHTS assay (AID 1963588); note: nearly all actives have a fitted effect of over 40% in size; note: potency is the fitted concentration of half-maximal effect
# Details: CHRM1-CHO antagonist mode, calcium flux fluorescence; series mostly up to 61.5 µM
# In short: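 Compounds were tested at 15 concentrations in three independent runs. Dye-loaded CHRM1-CHO cells were exposed 5 min at room temperature before stimulation by acetylcholine added at 50nM. Intracellular calcium was read kinetically on FDSS for 3 min.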
# Chain of Muscarinic acetylcholine receptor M1 (Homo sapiens) (P11229 whole entry, looked up): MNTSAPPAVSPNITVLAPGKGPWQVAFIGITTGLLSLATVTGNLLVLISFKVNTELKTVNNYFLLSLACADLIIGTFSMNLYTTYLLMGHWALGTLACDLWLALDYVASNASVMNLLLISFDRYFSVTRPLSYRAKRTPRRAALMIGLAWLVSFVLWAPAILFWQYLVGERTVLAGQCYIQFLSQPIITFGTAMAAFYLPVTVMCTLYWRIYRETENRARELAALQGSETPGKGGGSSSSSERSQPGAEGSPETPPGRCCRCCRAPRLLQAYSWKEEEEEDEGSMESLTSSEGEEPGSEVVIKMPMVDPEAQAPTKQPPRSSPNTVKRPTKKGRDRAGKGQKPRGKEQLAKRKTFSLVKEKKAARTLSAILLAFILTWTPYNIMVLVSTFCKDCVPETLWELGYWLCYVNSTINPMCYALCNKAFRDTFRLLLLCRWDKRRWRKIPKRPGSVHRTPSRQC
row,Structure (SMILES),Potency
1,Cc1cc(C)c(NC(=O)CN(CC(=O)O)CC(=O)O)c(C)c1Br,inactive
2,CC(=O)c1c(C)cc(C(C)(C)C)cc1C,inactive
3,O=C(O)Cc1c(Cl)ccc(Cl)c1Cl,inactive
4,CN(CCOc1ccc(NS(C)(=O)=O)cc1)CCc1ccc(NS(C)(=O)=O)cc1,8.18 µM (active)
5,CN(C)CCc1c[nH]c2ccc(C[C@H]3COC(=O)N3)cc12,inactive
6,Cc1ncc(CO)c(C=O)c1O,inactive
7,O=CN1CCCCC1,inactive
8,CCOC(=O)COc1cc(-n2ncc(C(F)(F)F)c(C)c2=O)c(F)cc1Cl,inactive
9,Oc1ccc(-c2ccc(O)cc2)cc1,inactive
10,CN1CCN(C2=Nc3ccccc3Sc3ccc(Cl)cc32)CC1,1.45 µM (active)
11,Cc1cccc([N+](=O)[O-])c1C(=O)O,inactive
12,CCCCCCOC(=O)CCCCC(=O)OCCCCCC,inactive
13,CCOc1ccc(NC(=O)OC(C)C)cc1OCC,inactive
14,CN(C)[C@@H]1C(=O)C(C(=O)NCN2CCCC2)=C(O)[C@@]2(O)C(=O)C3=C(O)c4c(O)cccc4[C@@](C)(O)C3C[C@@H]12 (some centres not stated),inactive
15,CC(=O)OC1CCCCC1,inactive
16,CCCCCCCCOC(C)=O,inactive
17,CCOC(=O)C(C)(C)C,inactive
18,CCCCCCCCN(C)CCCCCCCC,inactive
19,COc1cc2nc(Cl)nc(N)c2cc1OC,inactive
20,CCN(CC)c1ccc(C=O)cc1,inactive
21,COc1ccc(C)cc1[N+](=O)[O-],inactive
22,O=C1c2ccccc2C(=O)C1(O)O,inactive
23,COC[C@H](c1ccc(C(F)(F)F)cc1)N1CCN(C2(C)CCN(C(=O)c3c(C)ncnc3C)CC2)C[C@H]1C,5.16 µM (active)
24,CCOc1cccc(N)c1,inactive
25,CCCCCCCCCCCC(C)=O,inactive
26,CC(=O)Oc1ccc(C(C)=O)cc1,inactive
27,CCOC(=O)CCC(=O)OCC,inactive
28,C=CC(OCC)OCC,inactive
29,CN1CCC[C@@H]1Cc1c[nH]c2ccc(CCS(=O)(=O)c3ccccc3)cc12,inactive

# Molecular target: Muscarinic acetylcholine receptor M1 (Homo sapiens) (UniProt P11229)
# Experiment: Cholinergic receptor muscarinic 1 (CHRM1) small molecule agonists, cell-based qHTS assay (AID 1963589); note: nearly all actives have a fitted effect of over 35% in size
# Details: CHRM1-CHO cells, agonist mode, calcium flux fluorescence; series mostly up to 76.8 µM
# In short: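 Kinetic fluorescence (1 s intervals) of calcium-sensitive dye in human M1 CHO cells after compound addition; cells pre-incubated 18 h at 37 C/5% CO2 and dye-loaded 1 h.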
row,Structure (SMILES),Potency
1,Cc1cc(C)c(NC(=O)CN(CC(=O)O)CC(=O)O)c(C)c1Br,inactive
2,CC(=O)c1c(C)cc(C(C)(C)C)cc1C,inactive
3,O=C(O)Cc1c(Cl)ccc(Cl)c1Cl,inactive
4,CCCCCc1ccco1,inactive
5,CN(CCOc1ccc(NS(C)(=O)=O)cc1)CCc1ccc(NS(C)(=O)=O)cc1,inactive
6,CN(C)CCc1c[nH]c2ccc(C[C@H]3COC(=O)N3)cc12,inactive
7,Cc1ncc(CO)c(C=O)c1O,inactive
8,O=CN1CCCCC1,inactive
9,CCOC(=O)COc1cc(-n2ncc(C(F)(F)F)c(C)c2=O)c(F)cc1Cl,inactive
10,Oc1ccc(-c2ccc(O)cc2)cc1,inactive
11,CN1CCN(C2=Nc3ccccc3Sc3ccc(Cl)cc32)CC1,inactive
12,Cc1cccc([N+](=O)[O-])c1C(=O)O,inactive
13,c1ccc(C(O[C@H]2CCCN(CCc3ccc4c(c3)OCO4)C2)c2ccccc2)cc1,inactive
14,CCC(C)CCCC(C)(C)O (configuration not stated),inactive
15,CCCCCCOC(=O)CCCCC(=O)OCCCCCC,inactive
16,CCOc1ccc(NC(=O)OC(C)C)cc1OCC,inactive
17,CC(C)C(=O)OCc1ccccc1,inactive

row,Structure (SMILES),Potency
1,CN(C)[C@@H]1C(=O)C(C(=O)NCN2CCCC2)=C(O)[C@@]2(O)C(=O)C3=C(O)c4c(O)cccc4[C@@](C)(O)C3C[C@@H]12 (some centres not stated),inactive
2,CC(=O)OC1CCCCC1,inactive
3,CCCCCCCCOC(C)=O,inactive
4,CCOC(=O)C(C)(C)C,inactive
5,CCCCCCCCN(C)CCCCCCCC,inactive
6,COc1cc2nc(Cl)nc(N)c2cc1OC,inactive
7,CCCN(CCC)c1c([N+](=O)[O-])cc(C(F)(F)F)c(N)c1[N+](=O)[O-],inactive
8,CCN(CC)c1ccc(C=O)cc1,inactive
9,O=C1c2ccccc2C(=O)C1(O)O,inactive
10,CCOc1cccc(N)c1,inactive
11,CCCCCCCCCCCC(C)=O,inactive
12,CC(=O)Oc1ccc(C(C)=O)cc1,inactive
13,CCOC(=O)CCC(=O)OCC,inactive
14,C=CC(OCC)OCC,inactive
15,CN1CCC[C@@H]1Cc1c[nH]c2ccc(CCS(=O)(=O)c3ccccc3)cc12,inactive
16,CCCCCCCCCC(=O)OCC,inactive

# Source: PubChem BioAssay (Tox21)
